The target in test [1] is Ferritin light chain (Equus caballus) (UniProt P02791). The test is described as follows: qHTS Validation Assay for Identification of Novel General Anesthetics (AID 2323). Note: series mostly up to about 77 µM. The essentials:
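Horse-spleen apoferritin (10 uM) in PBS with 50% saturated 1-aminoanthracene; compounds pin-transferred, 10 min at room temperature. Fluorescence read at 380/535 nm, normalized to free 1-AMA and 1-AMA/apoferritin values; four-parameter Hill fit.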
For orientation: In qHTS, concentration-response curves come from the screen itself.

Test [2] addresses ATP-dependent DNA helicase Q1 (Homo sapiens) (UniProt P46063). The test is described as follows: qHTS Validation Assay for Inhibitors of RecQ-Like Dna Helicase 1 (RECQ1) (AID 2353). Note: potency is the fitted concentration of half-maximal effect. In short, it runs like this:
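RECQ1T1 50 nM; forked duplex (20 bp + 30-nt ss tails) 200 nM, ATP 2 mM final; pH 8.0, 2 mM MgCl2, 2.5 ug/ml poly(dI-dC); 15 min compound preincubation; discontinuous kinetic read over 2 h at RT.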

Test [3] is described as follows: Cytometric Cell-Based qHTS for Inhibitors of the mTORC1 Signaling Pathway in MEF (Tsc2-/-, p53-/-) Cells (AID 2660).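 Note: Tsc2 and p53 null MEFs carrying empty vector with compound for 24 h; percent of cells above a phospho-rpS6 to PI ratio cutoff in each well; series mostly up to about 38 µM.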 The essentials:
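Immunofluorescence qHTS of rpS6 Ser235/236 phosphorylation: MEFs (Tsc2-/-, p53-/-) treated 24 h, 37 C, in DMEM + 10% FBS. Alexa-488 signal normalized to PI count, referenced to rapamycin (7.5 nM) and DMSO; PI cell number recorded for viability.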

Test [4] is described as follows: High Content Imaging Cell-Based qHTS for Inhibitors of the mTORC1 Signaling Pathway in MEF (Tsc2-/-, p53-/-) Cells (AID 2666).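 Note: percent of cells scored positive for phospho-rpS6 Ser235/236 immunostaining by imaging.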 Note: potency is the fitted concentration of half-maximal effect. In short, it runs like this:
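Inhibition of rpS6 phosphorylation is measured by immunofluorescence imaging in empty-vector Tsc2-/-, p53-/- mouse embryonic fibroblasts after 24 hrs compound exposure at 37 degree Celsius. Results are reported as % positive cells per well.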

A short description of test [5]: High Content Imaging Cell-Based qHTS for Inhibitors of the mTORC1 Signaling Pathway in MEF Cells (AID 2667).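 Note: Tsc2-/- p53-/- MEFs stably re-expressing wild-type Tsc2 exposed 24 h; series mostly up to about 38 µM.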 The essentials:
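Fixed-cell imaging of phospho-S6 (Ser235/236, Alexa-488) after 24 hrs of compound treatment at 37 degree Celsius. Signal was normalized to Hoechst, and thresholds from the highest and lowest wells split cells into % active versus % non-active.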

Test [6] in a line: Cytometry Cell-Based qHTS for Inhibitors of the mTORC1 Signaling Pathway in MEF cells (AID 2668).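 Note: Tsc2-/- p53-/- mouse embryonic fibroblasts stably re-expressing wild-type Tsc2; percent cells positive for phospho-rpS6 Ser235/236 relative to propidium iodide stain; series mostly up to about 38 µM.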 The essentials:
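MEFs (Tsc2-/-, p53-/- stably expressing WT Tsc2) treated 24 h at 37 degree Celsius, fixed, stained with Alexa-488 anti-phospho-rpS6 Ser235/236 and propidium iodide; Acumen laser scanning. Reported as % positive cells, phospho-S6 normalized to PI.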

A short description of test [7]: Validation screen for small molecules that induce DNA re-replication in MCF 10A normal breast cells (AID 463097). Note: nearly all actives have a fitted effect of over 60% in size. The essentials: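 MCF 10A cells exposed to compound 48 hr at 37 C, 5% CO2, then Hoechst-stained 40 min. Laser-scanning imaging of nuclear DNA content (405 nm ex, 500-530 nm em); re-replication scored as rise in nuclei with elevated fluorescence intensity.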

Test [8] has as its target Ubiquitin carboxyl-terminal hydrolase 2 (Homo sapiens) (UniProt O75604). Description: qHTS Validation Assay for Inhibitors of Ubiquitin-specific Protease USP2a Using CHOP2 as the Reporter (AID 463106). In short, it runs like this:
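Inhibition is expressed relative to NEM as the full-inhibition control, with concentration-response curves classed by fit quality, magnitude and activity. Enzyme (USP2 core, 10nM) meets 25nM Ub-CHOP2 after compound preincubation; readings are taken at 60min.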

Test [9] has as its target Tumor susceptibility gene 101 protein (Homo sapiens) (UniProt Q99816). The test is described as follows: qHTS Validation Assay for Iinhibitors of HIV-1 Budding by Blocking the Interaction of PTAP/TSG101 (AID 485342; calls by dose curve). The essentials: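 Tsg101 binding domain (10 uM) with FITC-labeled PTAP peptide (50 nM) in HEPES pH 7.5 buffer, 20 min at r.t. with compounds. Binding measured by fluorescence polarization.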

Test [10] concerns the target Beta-2 adrenergic receptor (Homo sapiens) (UniProt P07550). The test is described as follows: qHTS validation assay of beta-arrestin-biased ligands of beta2-adrenergic receptor (AID 485366). In short, it runs like this: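 Agonism was measured as beta-arrestin recruitment to recombinant beta2-AR, releasing tTA to drive luciferase. Cells were exposed for 18 hr at 37 degrees C to a series up to 46 microM. %Activity from corrected luminescence gave concentration-response curves.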

Test [11] concerns the target ATP-dependent 6-phosphofructokinase (Trypanosoma brucei brucei) (UniProt O15648). Description: qHTS Validation Assay to Find Inhibitors of T. brucei phosphofructokinase (AID 485368). Note: potency is the fitted concentration of half-maximal effect. The essentials: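 ADP-Glo luminescence, two-step: residual ATP depleted, then ADP converted to ATP for luciferase. Enzyme 1.25 nM, F6P 0.5 mM, ATP 0.1 mM, pH 8.0 TEA buffer, 45 min RT. Curves fitted and classed by quality and efficacy.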

Test [12] can be described thus: Quantitative high throughput screen for delayed death inhibitors of the malarial parasite plastid, 96 hour incubation (AID 488745). Note: nearly all actives have a fitted effect of over 70% in size. Note: potency is the fitted concentration of half-maximal effect. The essentials:
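Two-generation (96 h) exposure of luciferase-reporter P. falciparum in erythrocytes, 2% hematocrit, 0.1% parasitemia final, 37 C, 5% CO2, RPMI 1640 with 0.5% Albumax. Growth inhibition scored by reduced luminescence.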

A short description of test [13]: Quantitative high throughput screen for delayed death inhibitors of the malarial parasite plastid, 48 hour incubation (AID 488752). Note: nearly all actives have a fitted effect of over 65% in size. The essentials:
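Cultures: infected erythrocytes at final 2% hematocrit and 0.1% parasitemia in Albumax-supplemented RPMI. Parasites express integrated firefly luciferase. Incubation with compound lasts 48 h before luminescent detection of remaining reporter activity.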

Test [14] deals with Thioredoxin reductase 1, cytoplasmic (Rattus norvegicus) (UniProt O89049). Description: qHTS Assay for Inhibitors of Mammalian Selenoprotein Thioredoxin Reductase 1 (TrxR1) (AID 488773). Note: nearly all actives have a fitted effect of over 40% in size. Note: potency is the fitted concentration of half-maximal effect. The settings on record: Potency: inhibition. In short, it runs like this: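 Inhibition is scored from the loss of NADPH fluorescence between first and last reads of an 8-min kinetic run. Selenite (400 uM) was the substrate, added after 15 min compound preincubation at room temperature.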

Test [15] addresses Flap endonuclease 1 (Homo sapiens) (UniProt P39748). The test is described as follows: qHTS Validation Assay for the Inhibitors of Human Flap endonuclease 1 (FEN1) (AID 488816). Note: potency is the fitted concentration of half-maximal effect. The essentials: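 Steps: add FEN1 (10 nM reagent) or buffer only; pin compounds; hold 15 min at room temperature; start with substrate, 50 nM final; read at 0 and 15 min; correct, normalize and fit a four-parameter Hill curve.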

In test [16] the target is M-phase phosphoprotein 8 (Homo sapiens) (UniProt Q99549). Description: qHTS Validation Assay for Inhibitors for MPP8 Chromodomain Interactions with Methylated Histone Tails (AID 488949). Note: nearly all actives have a fitted effect of over 55% in size. Note: potency is the fitted concentration of half-maximal effect. The essentials: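 MPP8 (50 nM) was pre-bound to 50 nM biotinylated H3(1-18)K9me3 peptide in PBS pH 7.4 with 0.01% Tween-20. Compounds were then added for 30 min at room temperature, and complex disruption was read by AlphaScreen with streptavidin donor and nickel-chelate acceptor beads.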

Test [17] concerns the target RecQ-like DNA helicase BLM (Homo sapiens) (UniProt P54132). The test is described as follows: qHTS Validation Assay for Inhibitors of Bloom's syndrome helicase (BLM) (AID 2364). Note: potency is the fitted concentration of half-maximal effect. The essentials:
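BLM 50 nM in 25 mM Tris-HCl pH 8.0, 5 mM NaCl, 2 mM MgCl2, 1 mM DTT, 0.01% Tween-20, 2.5 ug/ml poly(dI-dC); 15 min cpd preinc, RT. Start: 200 nM forked DNA + 2 mM ATP (final). TAMRA read, 2 reads 2 h apart.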

Test [18] addresses Thioredoxin reductase 1, cytoplasmic (Rattus norvegicus) (UniProt O89049). Description: qHTS Assay for Substrates of Mammalian Selenoprotein Thioredoxin Reductase 1 (TrxR1) (AID 488772).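 Note: series mostly up to about 57 µM; a drop in NADPH fluorescence below the no-compound background marks a TrxR1 substrate.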 In short, it runs like this:
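In this dual-purpose format, potential substrates are identified from the first fluorescence read after selenite addition, not from the 8-minute delta. Rat enzyme is preincubated with NADPH and then with compound at ~22 deg C.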

Test [19] is described as follows: qHTS Assay for Identification of Small Molecule Inducers of Hypoxia Response (AID 2120; active = well fitted curve in the direction sought with a large enough effect in the signal ratio, with a control signal flat, not every such curve was filed as active; the % refers to the signal ratio). The essentials: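 HRE-bla ME-180, 2500 cells/well, 0.5% dialyzed FBS medium; cpd titration, 17 h 37 degrees C; CCF4 2.5 h RT; Ex 405, Em 460/530 ratio -> %Activity, AC50.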

These results are taken from PubChem BioAssay (NCATS).

Values joined by “and” are separate entries in the source; they are usually repeats but may differ in a detail not shown here. Identical values can stand only once. Inconclusive results are not listed. A structure can be active in one record and inactive in another. Active and inactive are the calls of the source. Unless noted, calls come from the whole dose curve; as a rule, active = well fitted curve in the direction sought with a large enough effect; inconclusive = small, poorly fitted or top-dose-only effect, or another doubt; inactive = no such curve, though single readings can be large; an effect the other way counts as inactive or inconclusive.

ATP-dependent 6-phosphofructokinase (Trypanosoma brucei brucei), sequence (O15648 whole entry, looked up): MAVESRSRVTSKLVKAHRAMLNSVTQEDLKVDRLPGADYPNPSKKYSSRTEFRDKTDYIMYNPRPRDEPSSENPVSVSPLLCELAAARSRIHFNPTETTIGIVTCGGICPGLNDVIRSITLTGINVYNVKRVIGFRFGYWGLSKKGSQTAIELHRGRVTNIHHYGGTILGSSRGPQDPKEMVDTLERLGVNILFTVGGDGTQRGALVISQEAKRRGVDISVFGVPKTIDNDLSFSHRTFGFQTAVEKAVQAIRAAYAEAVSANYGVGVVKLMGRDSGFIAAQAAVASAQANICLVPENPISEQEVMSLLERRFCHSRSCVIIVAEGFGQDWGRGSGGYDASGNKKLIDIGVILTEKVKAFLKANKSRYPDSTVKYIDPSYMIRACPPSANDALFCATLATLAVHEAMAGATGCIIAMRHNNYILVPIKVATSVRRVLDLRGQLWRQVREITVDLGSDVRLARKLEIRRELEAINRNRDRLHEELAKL
Thioredoxin reductase 1, cytoplasmic (Rattus norvegicus), sequence (O89049 whole entry, looked up): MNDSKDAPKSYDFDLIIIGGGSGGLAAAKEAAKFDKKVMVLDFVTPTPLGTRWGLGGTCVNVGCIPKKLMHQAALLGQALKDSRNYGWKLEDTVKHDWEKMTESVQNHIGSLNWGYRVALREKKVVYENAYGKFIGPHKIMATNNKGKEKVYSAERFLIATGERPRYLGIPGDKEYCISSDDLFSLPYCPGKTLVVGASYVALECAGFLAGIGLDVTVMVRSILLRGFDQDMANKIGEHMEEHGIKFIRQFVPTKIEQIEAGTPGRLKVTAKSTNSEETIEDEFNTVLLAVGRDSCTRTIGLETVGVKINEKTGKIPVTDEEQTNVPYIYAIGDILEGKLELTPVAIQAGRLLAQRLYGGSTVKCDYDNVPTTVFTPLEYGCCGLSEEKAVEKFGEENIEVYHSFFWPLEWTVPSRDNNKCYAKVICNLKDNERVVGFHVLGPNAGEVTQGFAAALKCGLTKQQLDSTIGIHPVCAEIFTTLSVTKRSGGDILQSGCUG
Beta-2 adrenergic receptor (Homo sapiens), sequence (P07550 whole entry, looked up): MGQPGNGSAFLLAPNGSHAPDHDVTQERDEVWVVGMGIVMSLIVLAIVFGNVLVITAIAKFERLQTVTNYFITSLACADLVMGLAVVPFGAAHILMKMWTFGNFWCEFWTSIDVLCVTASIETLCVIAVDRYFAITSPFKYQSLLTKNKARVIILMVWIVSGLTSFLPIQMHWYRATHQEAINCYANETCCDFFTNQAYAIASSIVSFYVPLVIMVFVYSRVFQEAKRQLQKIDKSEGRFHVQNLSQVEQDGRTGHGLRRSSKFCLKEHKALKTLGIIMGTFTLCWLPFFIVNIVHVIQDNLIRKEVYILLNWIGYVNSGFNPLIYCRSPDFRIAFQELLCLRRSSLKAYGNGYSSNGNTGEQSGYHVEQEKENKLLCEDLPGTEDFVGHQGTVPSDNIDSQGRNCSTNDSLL
M-phase phosphoprotein 8 (Homo sapiens), sequence (Q99549 whole entry, looked up): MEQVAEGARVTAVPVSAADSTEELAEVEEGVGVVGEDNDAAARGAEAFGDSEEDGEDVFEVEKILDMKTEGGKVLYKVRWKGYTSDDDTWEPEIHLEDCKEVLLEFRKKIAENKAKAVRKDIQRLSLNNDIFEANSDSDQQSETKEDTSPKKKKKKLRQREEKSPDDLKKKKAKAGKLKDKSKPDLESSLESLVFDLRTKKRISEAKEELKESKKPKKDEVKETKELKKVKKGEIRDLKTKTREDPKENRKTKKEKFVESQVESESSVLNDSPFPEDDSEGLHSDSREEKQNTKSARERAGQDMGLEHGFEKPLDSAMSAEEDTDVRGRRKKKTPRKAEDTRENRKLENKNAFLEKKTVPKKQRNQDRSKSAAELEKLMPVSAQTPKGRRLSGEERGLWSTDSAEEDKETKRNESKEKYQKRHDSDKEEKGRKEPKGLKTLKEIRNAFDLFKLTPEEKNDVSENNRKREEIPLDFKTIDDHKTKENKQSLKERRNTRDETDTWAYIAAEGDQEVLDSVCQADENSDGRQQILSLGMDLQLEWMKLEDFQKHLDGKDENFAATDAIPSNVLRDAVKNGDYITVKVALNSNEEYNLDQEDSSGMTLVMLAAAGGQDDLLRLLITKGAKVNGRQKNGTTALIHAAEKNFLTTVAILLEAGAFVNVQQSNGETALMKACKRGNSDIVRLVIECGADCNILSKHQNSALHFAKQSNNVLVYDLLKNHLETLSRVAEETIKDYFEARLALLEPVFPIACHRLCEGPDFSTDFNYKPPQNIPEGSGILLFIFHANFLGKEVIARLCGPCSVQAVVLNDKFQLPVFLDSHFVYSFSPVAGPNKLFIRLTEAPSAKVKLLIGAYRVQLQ
Flap endonuclease 1 (Homo sapiens), sequence (P39748 whole entry, looked up): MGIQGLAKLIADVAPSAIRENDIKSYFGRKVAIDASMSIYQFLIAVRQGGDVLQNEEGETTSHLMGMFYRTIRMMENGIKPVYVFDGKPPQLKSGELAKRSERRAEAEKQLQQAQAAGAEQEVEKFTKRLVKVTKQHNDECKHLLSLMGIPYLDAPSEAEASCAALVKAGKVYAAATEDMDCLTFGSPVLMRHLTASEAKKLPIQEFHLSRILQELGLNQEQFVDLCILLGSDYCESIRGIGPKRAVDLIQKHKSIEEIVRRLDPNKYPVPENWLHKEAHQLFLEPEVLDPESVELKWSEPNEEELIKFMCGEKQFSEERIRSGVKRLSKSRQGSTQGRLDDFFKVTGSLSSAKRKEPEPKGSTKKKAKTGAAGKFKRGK
Ferritin light chain (Equus caballus), sequence (P02791 2-175 limits assumed): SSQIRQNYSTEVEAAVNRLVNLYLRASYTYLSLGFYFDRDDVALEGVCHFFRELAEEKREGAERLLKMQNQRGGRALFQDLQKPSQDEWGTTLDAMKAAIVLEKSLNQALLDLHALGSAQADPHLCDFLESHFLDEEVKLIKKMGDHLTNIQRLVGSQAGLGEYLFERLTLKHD
RecQ-like DNA helicase BLM (Homo sapiens), sequence (P54132 whole entry, looked up): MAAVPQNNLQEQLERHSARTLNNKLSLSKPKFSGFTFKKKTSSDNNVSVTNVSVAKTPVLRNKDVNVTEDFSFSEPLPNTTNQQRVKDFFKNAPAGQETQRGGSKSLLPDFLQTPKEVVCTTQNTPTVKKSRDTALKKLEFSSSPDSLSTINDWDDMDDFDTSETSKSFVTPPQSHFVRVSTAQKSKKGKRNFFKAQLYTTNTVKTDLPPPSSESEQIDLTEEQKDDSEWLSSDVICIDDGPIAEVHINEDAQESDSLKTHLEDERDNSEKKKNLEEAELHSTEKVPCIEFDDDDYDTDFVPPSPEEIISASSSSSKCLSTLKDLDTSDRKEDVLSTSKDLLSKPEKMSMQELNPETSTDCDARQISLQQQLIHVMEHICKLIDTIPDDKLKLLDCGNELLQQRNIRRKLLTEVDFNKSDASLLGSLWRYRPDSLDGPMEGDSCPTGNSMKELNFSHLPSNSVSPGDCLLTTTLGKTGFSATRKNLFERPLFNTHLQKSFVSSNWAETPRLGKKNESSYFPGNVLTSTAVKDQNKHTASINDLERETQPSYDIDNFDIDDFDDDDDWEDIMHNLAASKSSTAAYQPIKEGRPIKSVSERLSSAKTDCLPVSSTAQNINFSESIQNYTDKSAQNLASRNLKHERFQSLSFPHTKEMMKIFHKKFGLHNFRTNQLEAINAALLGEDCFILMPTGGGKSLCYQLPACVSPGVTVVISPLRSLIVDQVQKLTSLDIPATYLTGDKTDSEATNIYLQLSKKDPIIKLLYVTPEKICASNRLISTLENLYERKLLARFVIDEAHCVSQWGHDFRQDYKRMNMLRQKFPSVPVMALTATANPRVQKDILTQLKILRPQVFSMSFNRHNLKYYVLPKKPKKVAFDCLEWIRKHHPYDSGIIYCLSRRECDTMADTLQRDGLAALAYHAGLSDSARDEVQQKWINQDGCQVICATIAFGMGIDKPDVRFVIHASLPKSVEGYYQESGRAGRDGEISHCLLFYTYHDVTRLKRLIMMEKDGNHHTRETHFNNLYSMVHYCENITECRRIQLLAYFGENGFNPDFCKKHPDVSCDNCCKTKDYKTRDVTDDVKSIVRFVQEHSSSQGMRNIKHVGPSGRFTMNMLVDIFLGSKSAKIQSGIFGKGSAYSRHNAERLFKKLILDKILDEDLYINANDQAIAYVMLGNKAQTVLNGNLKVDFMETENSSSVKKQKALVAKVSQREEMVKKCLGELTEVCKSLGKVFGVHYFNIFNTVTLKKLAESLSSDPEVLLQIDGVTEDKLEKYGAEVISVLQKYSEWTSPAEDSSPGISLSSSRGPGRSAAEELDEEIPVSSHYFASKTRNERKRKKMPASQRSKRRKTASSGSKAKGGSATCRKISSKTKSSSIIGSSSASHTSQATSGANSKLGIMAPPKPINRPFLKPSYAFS
Tumor susceptibility gene 101 protein (Homo sapiens), sequence (Q99816 whole entry, looked up, the tested form may be a part): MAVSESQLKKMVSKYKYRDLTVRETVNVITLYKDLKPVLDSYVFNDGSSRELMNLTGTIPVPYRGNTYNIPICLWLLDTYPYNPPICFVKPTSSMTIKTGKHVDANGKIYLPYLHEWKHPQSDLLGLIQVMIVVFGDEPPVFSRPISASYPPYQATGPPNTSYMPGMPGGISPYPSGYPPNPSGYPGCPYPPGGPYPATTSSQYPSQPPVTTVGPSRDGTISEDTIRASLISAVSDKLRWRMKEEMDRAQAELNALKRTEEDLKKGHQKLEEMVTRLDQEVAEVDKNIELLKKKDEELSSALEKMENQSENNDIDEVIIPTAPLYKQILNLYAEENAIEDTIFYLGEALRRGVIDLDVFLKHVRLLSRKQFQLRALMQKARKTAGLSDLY

Regarding `O=C(c1ccccc1)c1ccc2n1CCC2C(=O)O` (stereo unspecified), the Potency result in test [1], in test [2], in [3], in [4], in [5] and in [6] was “inactive” in each case. The Potency result in test [7], in test [11], in test [12], in test [13], in [14] and in [15] was “inactive” in each case. Besides, the Potency result in [16] is “inactive”. The compound was classed as inactive in test [8], in test [9] and in test [10].

As for `Cc1c(OCC(F)(F)F)ccnc1CS(=O)c1nc2ccccc2[nH]1` (stereo unspecified), the Potency result in test [1], in test [2], in test [17], in test [3], in test [4] and in test [5] was “inactive” throughout. Moreover, the Potency result in [6], in test [7], in [14] and in test [15] was “inactive” in each case. In addition, the compound was classed as inactive in test [8], in [9], in [10] and in [18].

As for `NNc1nncc2ccccc12`, the Potency result in [1], in test [2], in test [3], in test [4], in test [5] and in test [6] was “inactive” throughout. The Potency entry in [7], in test [11], in [14], in test [15] and in [16] was “inactive” in each case. The compound was called inactive in test [8], in test [9] and in [10].

As for `O=c1ccc2ccc(O)c(O)c2o1`, the Potency entry in test [1], in test [2], in test [17], in test [3], in [4] and in [5] was “inactive” in each case. Also, the Potency entry in [6], in [7] and in [14] was “inactive” each time. The compound was classed as inactive in test [8], in [9], in [10] and in test [18]. The Potency in [12] is 14.7 µM (active); in test [15], 9.47 µM (active).

As to `Cc1nc2n(c(=O)c1CCN1CCC(c3noc4cc(F)ccc34)CC1)CCCC2`, the Potency result in [1], in test [2], in test [17], in test [7], in test [12] and in test [13] was “inactive” in each case. For the same compound, in test [16], the Potency entry is “inactive”.

For the compound `COc1ccc2cc([C@H](C)C(=O)O)ccc2c1`, the Potency result in [1], in test [2], in [17], in test [3], in test [5] and in [6] was “inactive” in each case. Besides, the Potency entry in test [7], in [12], in test [13], in [14] and in test [15] was “inactive” throughout. The compound was called inactive in test [8], in [9] and in [18].

Turning to `O=C(O)c1cccnc1Nc1cccc(C(F)(F)F)c1`, the Potency entry in [1], in [2], in test [17], in test [3], in test [4] and in test [5] was “inactive” in each case. In addition, the Potency entry in test [6], in test [12], in [13], in [14], in [15] and in test [16] was “inactive” each time. Also, the result in [8], in test [9], in [10] and in test [18] was inactive.

`O=c1c(O)c(-c2cc(O)c(O)c(O)c2)oc2cc(O)cc(O)c12`: the Potency result in [1], in test [3], in test [4], in test [7], in test [12] and in test [13] was “inactive” in each case. In addition, the Potency in test [2] is 0.891 µM (active); in [17], 14.1 µM (active); in [11], 3.01 µM (active); in [14], 13.4 µM (active); in test [15], 1.5 µM (active); in [16], 6.31 µM (active) and 8.44 µM (active). The compound was classed as inactive in test [9], in test [10] and in test [18].

On to `Cc1cc(O)c2c(c1)C(=O)c1cc(O)cc(O)c1C2=O`, for which the call in test [19], in test [8], in test [9], in [10] and in test [18] was inactive. Moreover, the Potency entry in test [2], in test [3], in test [4], in test [5], in [6] and in test [12] was “inactive” in each case. Besides, the Potency result in [13] was “inactive”.

Turning to `CCN(CC)C(=S)SSC(=S)N(CC)CC`, the Potency entry in test [2], in test [17], in test [5] and in test [15] was “inactive” throughout. For the same compound, the Potency was 1.85 µM (active) in test [4]; 10 µM (active) and inactive in test [16]. Moreover, the outcome in [8], in test [9], in [10] and in [18] was inactive.

On to `Nc1ccn([C@@H]2O[C@H](CO)[C@@H](O)C2O)c(=O)n1` (stereo partly specified), for which the Potency result in test [4], in [14], in test [15] and in test [16] was “inactive” throughout. The outcome in test [8], in test [9], in [10] and in test [18] was inactive.
